# High-throughput results from PubChem.
# AMA1 RON2 block: qHTS for Inhibitors of AMA1-RON; Towards Development of Antimalarial Drug Lead: Primary Screen; AlphaScreen AMA1-biotinylated RON2 peptide binding; Plasmodium falciparum AMA1 (3D7) - RON2 peptide interaction; Potency, µM (doses to about 58.2 µM), without a hit: at the top dose activity change, negative = inhibition, hits mostly inhibitors; 360,000 tested, 0.2% active; AID 720542, 2013;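 note: 0% = vehicle wells and -100% = peptide control; nearly all actives have a fitted effect of over 45% in size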
#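 AMA1 (3D7) with his tag at 25 nM final met compounds first, then biotinylated RON2 peptide at 25 nM; detection used donor plus acceptor beads, 10 µg/mL apiece, read by AlphaScreen after 30 min at room temperature.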
# Pf growth 48h: Primary qHTS for delayed death inhibitors of the malarial parasite plastid, 48 hour incubation | P. falciparum luciferase growth in erythrocytes, 48 h | Potency, µM (doses to about 28.7 µM), inactives show top-dose activity change, negative = inhibition, usual class: inhibitors | 310,000 tested, 5.9% active | AID 504832, 2011
#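 Read-out is firefly luciferase luminescence from an integrated reporter in P. falciparum, so falling signal marks reduced parasite growth. Infected erythrocytes were at 2% hematocrit and 0.1% parasitemia (final) in Albumax-supplemented RPMI 1640.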
# Pf growth 96h: Primary qHTS for delayed death inhibitors of the malarial parasite plastid, 96 hour incubation; P. falciparum luciferase reporter growth, 96 h; Potency, µM (top dose mostly 28.7 µM), for the others: top-dose activity change, negative = inhibition, most hits filed as inhibitors; 320,000 tested, 6.9% active
#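 Compounds incubated with erythrocytes infected by luciferase-expressing P. falciparum (2% hematocrit, 0.05% parasitemia final) for 96 hours, 37 C in 5% CO2. Growth inhibition scored as decreased luciferase luminescence.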
# AmpC detergent: qHTS Inhibitors of AmpC Beta-Lactamase (assay with detergent); 370,000 tested, 0.041% active; P00811; AID 485294, 2010; Potency, µM (highest dose often 114 µM), inactives show at the highest dose activity change, negative = inhibition, hits mostly inhibitors; AmpC hydrolysis of nitrocefin, absorbance 480 nm, 0.01% Triton;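 note: 0% = no-compound wells and -100% = no-enzyme wells; nearly all actives have a fitted effect of over 25% in size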
# Target sequence (P00811 whole entry, looked up): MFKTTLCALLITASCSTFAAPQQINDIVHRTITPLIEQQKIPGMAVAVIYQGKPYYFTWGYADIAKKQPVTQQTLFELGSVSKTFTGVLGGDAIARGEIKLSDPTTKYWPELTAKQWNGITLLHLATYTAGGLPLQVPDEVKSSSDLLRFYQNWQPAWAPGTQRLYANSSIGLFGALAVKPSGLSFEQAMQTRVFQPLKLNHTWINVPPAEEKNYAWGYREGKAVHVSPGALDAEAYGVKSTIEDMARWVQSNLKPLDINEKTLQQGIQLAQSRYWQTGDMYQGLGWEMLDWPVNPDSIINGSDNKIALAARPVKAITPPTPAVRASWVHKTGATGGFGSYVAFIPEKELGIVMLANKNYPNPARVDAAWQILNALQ
#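 20 mM phosphate pH 7.0 + 0.01% (detergent screen) or 0.0001% Triton X-100; 5.3 nM AmpC reagent; cpd preinc 15 min RT; nitrocefin (800 uM stock) to start; A480 q20 s × 4 min; Activity was normalised to no-enzyme and no-compound control wells.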
# AmpC no deterg: qHTS Inhibitors of AmpC Beta-Lactamase (assay without detergent); P00811; AmpC nitrocefin hydrolysis, absorbance 480 nm, 0.0001% Triton; Potency, µM (highest dose often 57.1 µM), without a hit: at the highest dose activity change, negative = inhibition, usual class: inhibitors; 330,000 tested, 0.52% active;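 note: plate controls were no compound for no effect and no enzyme for full effect; nearly all actives have a fitted effect of over 20% in size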
#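 20 mM phosphate pH 7.0 + 0.01% (detergent screen) or 0.0001% Triton X-100; 5.3 nM AmpC reagent; cpd preinc 15 min RT; nitrocefin (800 uM stock) to start; A480 q20 s × 4 min; Activity was normalised to no-enzyme and no-compound control wells.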
# HCV inh: qHTS Assay for Inhibitors of Hepatitis C Virus (HCV); 340,000 tested, 3.4% active; AID 651820, 2012; Potency, µM (titrated, usually from 41.8 µM), for the others: top-dose activity change, negative = inhibition, most hits filed as inhibitors; Huh7.5.1 HCVcc-Cre infection, luciferase reporter, 44 h
#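 After 44 h co-culture of compound, cells and HCVcc-Cre (~0.5 moi), substrate is added for 15 min at room temperature and luciferase measured over 15 sec. Cells were seeded at 1,000/well and pre-cultured 4 h.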
# * = called active by the depositor; ? = inconclusive; / = not tested or not shown; [ ] = another dose, or the depositor's remark. An excerpt weighted towards active compounds, which were near 11% of everything screened. Calls come from the whole dose curve; as a rule, active = well fitted curve in the direction sought with a large enough effect; inconclusive = small, poorly fitted or top-dose-only effect, or another doubt; inactive = no such curve, though single readings can be large; an effect the other way counts as inactive or inconclusive. Unless noted, % is set by controls: 0 for no effect and ±100 for the full control effect; potency is the fitted concentration of half-maximal effect.
SMILES,AMA1 RON2 block,Pf growth 48h,Pf growth 96h,AmpC detergent,AmpC no deterg,HCV inh
Cc1cccc(C)c1OCC(=O)N[C@@H](Cc1ccccc1)[C@@H](O)C[C@H](Cc1ccccc1)NC(=O)[C@H](C(C)C)N1CCCNC1=O,/,3.38µM*,6.75µM*,/,/,/
CC(C)C[C@@]12C(=O)N(c3cccc(Cl)c3)C(=O)N1[C@H](c1ccc(Cl)cc1)[C@@H]1C(=O)N(C3CCCCC3)C(=O)[C@@H]12,-7.1%,?,63.6%,5.4%,-28.9%,0.8%
CCCCc1ccc(NC(=O)Cn2cnc3c(oc4ccccc43)c2=O)cc1,/,/,/,21.7%,/,/
COc1cccc(CC(=O)Nc2c(C(=O)N3CCN(c4ccccc4)CC3)oc3ccccc23)c1,/,/,/,-7.2%,/,/
CCCOc1ccc(/C=C/C(=O)NC2CCCCC2)cc1OC,6.0%,-10.4%,?,?,-11.0%,?
NC(CS)C(=O)O (centres undefined),/,4.26µM*,-8.1%,/,/,/
Cn1cc(CN2CCC(n3nccc3NC(=O)c3ccc4c(c3)OCO4)CC2)cn1,-2.5%,/,/,/,/,/
COc1c(C)cccc1C(=O)Nc1ccc(N2CCN(C(=O)c3ccccc3C)CC2)cc1,-14.6%,?,-14.7%,?,120.7%,7.94µM*
COc1ccc(C2=NNC(c3cccs3)=Nc3ccc(OC)cc32)cc1,-28.6%,?,-17.2%,-5.7%,-47.2%,5.0%
CCOCCCNC(=O)C1CCC(CNS(=O)(=O)c2cccc3nsnc23)CC1 (centres undefined),-2.3%,2.5%,3.7µM*,?,-15.2%,0.8%
COc1ccc(C(=O)C/C(=C\C(=O)c2ccc(C)cc2)c2ccccc2)cc1,-12.0%,?,10.4µM*,?,-47.4%,11.2µM*
COc1cc(C2NC(=O)NC(C)=C2C(=O)OC2CCCCC2)cc(Br)c1O (centres undefined),5.3%,/,13.1µM*,?,45.2%,20.8%
CCCCC(=O)N1CCN(c2nc(-c3ccc(F)cc3)cs2)CC1,-15.4%,8.9%,?,-22.2%,49.8%,?
CCOc1ccc(OCC)c(NC(=O)C2CCCN(C(=O)c3ccc(Cl)cc3)C2)c1 (centres undefined),-1.6%,?,9.28µM*,?,10.7%,?
Cc1cnc(C(=O)OCC(=O)c2c[nH]c3ccccc23)cn1,-1.0%[11.6 µM],13.1µM*,?,-0.1%,-10.7%,-1.7%
Cc1[nH]c2ccccc2c1C(=O)C(C)OC(=O)c1ccccc1NCCO (centres undefined),0.9%,?,?,?,28.2µM*,-16.0%
CCn1cc(CN2CCC(n3nccc3NC(=O)CCCc3ccccc3)CC2)cn1,-4.3%,?,3.5%,-3.1%,36.5%,-13.7%
Cn1c(=O)oc2cc(S(=O)(=O)NCCC(=O)NCc3ccc(F)cc3)ccc21,7.3%,4.4%,13.1µM*,-0.6%,112.7%,-9.4%
CCOC(=O)c1ccc(-n2c(N)c(C(=O)OC)c3nc4ccccc4nc32)cc1,/,/,/,6.1%,/,/
COc1ccc(-c2noc(CSc3nnc(Cc4ccccc4)n3-c3ccccc3)n2)cc1OC,/,/,/,-1.8%,/,/
CCC(C)NC(=O)c1ccccc1NC(=O)C1CCN(S(=O)(=O)Cc2ccccc2)CC1 (centres undefined),/,/,/,-6.8%,/,/
NC(=S)N/N=C/c1ccccc1OC(=O)c1cc2ccccc2oc1=O,79.6%,0.329µM*,0.586µM*,?,-26.1%,-9.0%
O=C(COC(=O)c1ccc(O)cc1)Nc1cccc(S(=O)(=O)N2CCCCC2)c1,0.3%,?,?,1.7%,8.91µM*,?
COc1cccc(CNC(=O)Nc2ccc3c(c2)N(C)C(=O)c2ccccc2S3)c1,/,/,/,14.6%,/,/
Cc1c(CC(=O)N2CCCCC2)c(=O)oc2cc(O)ccc12,/,/,/,3.2%,/,/
SMILES,AMA1 RON2 block,Pf growth 48h,Pf growth 96h,AmpC detergent,AmpC no deterg,HCV inh
CN(Cc1ccccc1)C(=O)c1cc2c(s1)-c1ccc(Cl)cc1SC2,/,/,/,15.0%,/,/
Fc1ccc(C2CC(c3cccs3)=NN2c2ccccc2)cc1 (centres undefined),191.9%,?,-8.7%,-5.0%,-23.3%[11.4 µM],?
COc1ccc(C2c3cc(OC)c(OC)cc3CCN2C(=O)c2ccccc2)cc1OC (centres undefined),0.0%,?,2.08µM*,?,143.5%,11.3%
Cc1ccccc1-n1nnnc1Sc1nnnn1-c1ccccc1,4.8%,8.28µM*,/,2.4%,-24.0%,?
COc1cc(CNC(=O)C2CCCC2)cc(OC)c1OC,12.3%,9.2%,20.5%,?,-0.1%,8.7%
Cc1cc(C)cc(-n2c(SCC(=O)N3CCCCCC3)nc3c([nH]c4ccccc43)c2=O)c1,/,/,/,8.6%,/,/
COc1ccc(NS(=O)(=O)c2cc([N+](=O)[O-])ccc2N/N=C\c2c(C)[nH]c3ccccc23)cc1,16.4%,/,?,1.6%,-22.1%,-14.6%
Cc1cc(Br)ccc1NC(=O)C(NS(=O)(=O)c1cccs1)c1ccccc1 (centres undefined),/,/,/,-8.7%,/,/
O=C(COC(=O)c1c2ccccc2cc2ccccc12)NCC(F)(F)F,39.6%,-24.2%,-13.4%,?,-8.4%,11.2µM*
Cc1ccc(CNC(=O)C2CCN(c3nn4cc(-c5ccc(F)cc5)nc4s3)CC2)cc1,/,/,/,5.5%,/,/
CCOC(=O)Cn1nnnc1C(CC)N(Cc1cccs1)Cc1cc2cc(C)ccc2[nH]c1=O (centres undefined),6.8%,/,37.2%,-14.6%,-23.0%,-7.3%
CCCCNC(=O)C1CCN(c2nc3ccc(C)cc3[nH]2)CC1,/,/,/,-0.5%,/,/
CCOc1ccccc1CNC(=O)C1CCCN(c2nn3c(=O)cc(C)nc3s2)C1 (centres undefined),2.6%,?,14.7µM*,0.4%,1.8%,1.9%
C/C(=N\Nc1nc2ccccc2[nH]1)c1ccc(Cl)s1,4.6%,0.928µM*,?,0.7%,-30.3%,?
O=C(c1cc(-c2ccccc2)nn1-c1ccccc1)N1CCN(S(=O)(=O)c2c(F)cccc2F)CC1,-5.8%,?,?,?,-13.2%,12.6µM*
CC(=O)N1c2ccccc2N(Cc2ccc(C)cc2C)C(=O)C1(C)C,-9.2%,/,1.65µM*,-6.9%,63.0%,?
Cc1ccccc1NC(=O)c1cc(S(=O)(=O)N2CCOCC2)ccc1F,10.9%,-1.8%,-0.8%,-16.2%,-2.7%,-1.7%
